According to PubChem BioAssay (EPA / NIEHS):
Results filed as inconclusive are left out. Calls of active or inactive are those of the source. The calls were made as follows: active = hit-call score of the fitted dose curve at least 0.9, where 1 is the maximum; inconclusive = response in the unintended direction; inactive = score below 0.9.

molecular target: Bile acid receptor (Homo sapiens) (UniProt Q96RI1); test: ATG_FXR_TRANS: Attagene TRANS-FACTORIAL HepG2 Assay for Farnesoid X Receptor (FXR) (AID 2282979); settings: HepG2 Attagene TRANS FXR-GAL4 reporter transcription;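 also: hits raise reporter mRNA above DMSO so AC50 marks FXR activation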
Method: ATG_TRANS is a cell-based, multiplexed-readout assay that uses HepG2, a human liver cell line, with measurements taken at 24 hours after chemical dosing in a 24-well plate.ATG_FXR_TRANS is one of 30 assay component(s) measured or calculated from the ATG_TRANS assay. It is designed to make measurements of mRNA induction, a form of inducible reporter, as detected with fluorescence intensity signals by Reverse transcription polymerase chain reaction (RT-PCR) and Capillary electrophoresis technology.Data from the assay component ATG_FXR_TRANS was analyzed into 1 assay endpoint. This assay endpoint, ATG_FXR_TRANS, was analyzed in the positive analysis fitting direction relative to DMSO as the negative control and baseline of activity. Using a type of inducible reporter, measures of mRNA for gain-of-signal activity can be used to understand the reporter gene at the transcription factor-level as they relate to the gene NR1H4. Furthermore, this assay endpoint can be referred to as a primary readout, because this assay has produced multiple assay endpoints where this one serves a reporter gene function. To generalize the intended target to other relatable targets, this assay endpoint is annotated to the nuclear receptor intended target family, where the subfamily is non-steroidal.
Human liver HepG2 cells are transiently transfected with multiple reporter transcription units (MRTUs) in 6-well plates using FuGene 6 reagent (Roche; 3 ml FuGene/1 mg DNA). The MRTU constructs are regulated by a cis-regulating element (promoter). […] A major difference between the CIS and TRANS system is that in CIS activities of endogenous TFs are measured, whereas the TRANS assay evaluates changes in activities of exogenous, chimeric NR-Gal4 proteins. […] At the end of 24 hour incubation, total RNA was isolated using TriZol reagent (Invitrogen). The isolated RNA is then reverse-transcribed using oligo(dT) primer and Mo-MLV reverse transcriptase (Invitrogen) with DNAse I (Ambion) treatment for 30 min. The one-tenth of the produced cDNA was amplified by PCR using Taq DNA polymerase (Invitrogen) and two reporter sequence-specific primers. The PCR products were fluorescently labeled by primer extension with 6-arboxyfluorescein (6-FAM) 5'-labeled reporter sequence-specific primer (2 min at 95 C, 20 s at 68 C and 10 min at 72 C) and these products were digested with 5U of HpaI (New England Biolabs) for 2h at 37 C. The fragments were purified using Qiaquick PCR columns (Qiagen), analyzed on an ABI 3130xL genetic analyzer (Applied Biosystems) with peak positions identified by using a set of X-rhodamine (ROX)-labeled MapMarker1000 molecular weight standards (BioVentures). The raw capillary electrophoresis data was processed using Attagraph software (Attagene).

Bile acid receptor (Homo sapiens), sequence (Q96RI1 whole entry, looked up, the tested form may be a part): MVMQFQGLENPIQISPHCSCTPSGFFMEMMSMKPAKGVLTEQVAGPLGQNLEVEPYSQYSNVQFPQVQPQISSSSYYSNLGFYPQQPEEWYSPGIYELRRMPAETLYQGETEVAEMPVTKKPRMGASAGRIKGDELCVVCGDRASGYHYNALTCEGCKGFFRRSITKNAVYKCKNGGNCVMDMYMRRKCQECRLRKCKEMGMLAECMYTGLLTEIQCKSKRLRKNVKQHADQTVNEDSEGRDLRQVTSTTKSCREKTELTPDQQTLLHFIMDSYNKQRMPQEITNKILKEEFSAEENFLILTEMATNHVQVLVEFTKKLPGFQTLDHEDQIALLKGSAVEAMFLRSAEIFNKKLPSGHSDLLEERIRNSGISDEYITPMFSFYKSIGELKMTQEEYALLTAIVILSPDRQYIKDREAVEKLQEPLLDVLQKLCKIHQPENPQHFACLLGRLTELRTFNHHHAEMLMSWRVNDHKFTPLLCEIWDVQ

Compound | outcome | AC50
CC(O)CN(CC(C)O)CC(C)O (stereo not given) | inactive | –
Cc1cc(C)c(C2=C(OC(=O)CC(C)(C)C)C3(CCCC3)OC2=O)c(C)c1 | inactive | –
O=C1C(Cl)=C(Cl)C(=O)C(Cl)=C1Cl | inactive | –
C[C@]12CC[C@H](O)C[C@H]1CC[C@@H]1[C@@H]2C[C@@H](O)[C@]2(C)[C@@H](C3=CC(=O)OC3)CC[C@]12O | inactive | –
O=C(CCN1CC1)OCC(CO)(COC(=O)CCN1CC1)COC(=O)CCN1CC1 | inactive | –
O=C(O)C(Br)Br | inactive | –
CNC(=N[N+](=O)[O-])NCC1CCOC1 (stereo not given) | inactive | –
COc1cc(OC)nc(Oc2cccc(Oc3nc(OC)cc(OC)n3)c2C(=O)O)n1 | inactive | –
CCOP(=O)(OCC)Oc1ccc([N+](=O)[O-])cc1 | inactive | –
CN(N=O)c1ccccc1 | inactive | –
CC1OC(C)OC(C)O1 (stereo not given) | inactive | –
CC(C)CCCCCCCOP(=O)(Oc1ccccc1)Oc1ccccc1 | inactive | –
C=COCCCl | inactive | –
N#CC(c1ccccc1)c1ccccc1 | inactive | –
c1ccc2c(c1)CCCC2 | inactive | –
CC1(C)CC(=O)CC(C)(C)N1[O] | inactive | –
Nc1ccc(-c2ccc(N)c(N)c2)cc1N | inactive | –
CCC(C)c1cc(C(C)(C)C)cc(-n2nc3ccccc3n2)c1O (stereo not given) | inactive | –
CC(C)C(=O)Cl | inactive | –
O=[N+]([O-])c1cc(C(F)(F)F)c(Cl)c([N+](=O)[O-])c1Cl | – | 53.3 µM (active)

Compound | outcome | AC50
ClC1=C(Cl)[C@]2(Cl)[C@@H]3[C@@H](Cl)[C@H](Cl)C[C@@H]3[C@@]1(Cl)C2(Cl)Cl | inactive | –
COCC(=O)N(c1c(C)cccc1C)N1CCOC1=O | inactive | –
O=c1[nH]c(Cl)c(Cl)cc1Cl | inactive | –
O=P(O)(Oc1ccccc1)Oc1ccccc1 | inactive | –
c1ccc(Nc2ccc3ccccc3c2)cc1 | inactive | –
C=CC(=O)OC | inactive | –
CCC(Br)(CC)C(=O)NC(N)=O | inactive | –
CN1C[C@H](C(=O)N[C@]2(C)O[C@@]3(O)[C@@H]4CCCN4C(=O)[C@H](Cc4ccccc4)N3C2=O)C=C2c3cccc4[nH]cc(c34)C[C@H]21 | inactive | –
Oc1ccc(C2(c3ccc(O)cc3)c3ccccc3-c3ccccc32)cc1 | inactive | –
CCCOC(=O)c1ccccc1C(=O)OCCC | inactive | –
Clc1ccc(-c2ccccc2)cc1 | inactive | –
CC(=O)c1cc2c(cc1C)C(C)(C)C(C)CC2(C)C (stereo not given) | inactive | –
CC(C)CCCCCCCOC(=O)c1ccccc1C(=O)OCCCCCCCC(C)C | inactive | –
O=c1c2ccccc2c(=O)c2c1cc(Cl)c1[nH]c3c([nH]c12)c(Cl)cc1c(=O)c2ccccc2c(=O)c13 | inactive | –
CC(Cc1ccc(C(C)(C)C)cc1)CN1C[C@@H](C)O[C@@H](C)C1 (stereo not given in full) | inactive | –
CCCCCc1cc(O)cc(O)c1 | inactive | –
O=C(NC(=O)c1c(F)cccc1F)Nc1ccc(Oc2ccc(C(F)(F)F)cc2Cl)cc1F | inactive | –
COc1ccc(CO)cc1 | inactive | –
O=C1Nc2ccc(Cl)cc2C(c2ccccc2)=NC1O (stereo not given) | inactive | –
CC(C)COP(=O)(OCC(C)C)OCC(C)C | inactive | –
